The record followed here is PubChem BioAssay.

The source made the active and inactive calls. Unless noted, no rule for the calls is given here.

A short description of assay [1]: HepG2 liver cancer cell viability effects, profiling panel, resazurin fluorescence, 24 h, PK04 Diversity Set (AID 1172). Also: test concentration not given here. Conditions: higher = more signal. A general note: Alamar Blue is a resazurin reagent that responds to reducing activity.
Assay [2] is described as follows: basal S. cerevisiae growth modulation, no modifier, primary screen, OD600, strain BY4716, 24 h, basal condition (AID 1173). Conditions: OD600, 24 h, higher = more signal, called active from +8 up or from −8 down.
The nature of assay [3]: MM1S myeloma cell viability, profiling panel, resazurin fluorescence, basal, 24 h, PK04 Diversity Set (AID 1174).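 Also: MM1S multiple myeloma cell line; test concentration not given here.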 As to conditions: higher = more signal, called active from +8 up or from −8 down.
Assay [4] addresses Dihydroorotate dehydrogenase (quinone), mitochondrial (Plasmodium falciparum (isolate 3D7)) (UniProt Q08210). Briefly: PfDHODH enzyme inhibitors, primary screen, biochemical, C-terminal His tag, absorbance 600 nm (AID 1175).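 Also: recombinant parasite enzyme with a five histidine tag at its C terminus; test concentration not given here.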 Conditions: DCIP absorbance 600 nm, higher = more signal, called active from +8 up or from −8 down.
Assay [5] in a line: P. aeruginosa biofilm formation inhibitors, primary screen, strain PAO1, LB-PBS medium, absorbance 600 nm (AID 1176). Also: test concentration not given here. Conditions: P. aeruginosa PAO1 growth/biofilm, A600, 12 h; higher = more signal.
Assay [6] is described as follows: S. cerevisiae RM11-1a growth modifiers, primary screen, strain RM11-1a, OD600, basal, 24 h (AID 1177).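 Also: cultures grown under basal conditions with no added stressor; test concentration not given here.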 As to conditions: OD600, 24 h, higher = more signal, called active from +8 up or from −8 down.
Assay [7] can be described thus: E. coli acrAB mutant growth effects, primary screen, E. coli filamentation inducers, strain DRC39, OD650, 24 h (AID 1178).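 Also: growth measured as culture turbidity by optical density at 650 nm; test concentration not given here.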 Conditions: higher = more signal, called active from +8 up or from −8 down.
Assay [8] can be described thus: E. coli acrAB mutant growth effects, primary screen, E. coli filamentation inducers, strain DRC39, OD650, 48 h (AID 1179).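 Also: screen aims at cell division blockers that make cells filament.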 As to conditions: E. coli DRC39 delta-acrAB growth, higher = more signal, called active from +8 up or from −8 down.
Assay [9] is described as follows: RPMI8226 myeloma cell viability, profiling panel, resazurin fluorescence, basal, 24 h, PK04 Diversity Set (AID 1180).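 Also: RPMI8826 multiple myeloma cell line at 5000 cells per well; test concentration not given here.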 Conditions: higher = more signal.
In assay [10] the target is E3 ubiquitin-protein ligase XIAP (Homo sapiens) (UniProt P98170). Briefly: XIAP binders, primary screen, biophysical, small-molecule microarray, fluorescence 635 nm (AID 1181).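 Also: score merges 667 nm emission and signal to noise over triplicate slides.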 Conditions: small-molecule microarray binding, higher = more signal.
E3 ubiquitin-protein ligase XIAP (Homo sapiens), sequence (P98170 whole entry, looked up): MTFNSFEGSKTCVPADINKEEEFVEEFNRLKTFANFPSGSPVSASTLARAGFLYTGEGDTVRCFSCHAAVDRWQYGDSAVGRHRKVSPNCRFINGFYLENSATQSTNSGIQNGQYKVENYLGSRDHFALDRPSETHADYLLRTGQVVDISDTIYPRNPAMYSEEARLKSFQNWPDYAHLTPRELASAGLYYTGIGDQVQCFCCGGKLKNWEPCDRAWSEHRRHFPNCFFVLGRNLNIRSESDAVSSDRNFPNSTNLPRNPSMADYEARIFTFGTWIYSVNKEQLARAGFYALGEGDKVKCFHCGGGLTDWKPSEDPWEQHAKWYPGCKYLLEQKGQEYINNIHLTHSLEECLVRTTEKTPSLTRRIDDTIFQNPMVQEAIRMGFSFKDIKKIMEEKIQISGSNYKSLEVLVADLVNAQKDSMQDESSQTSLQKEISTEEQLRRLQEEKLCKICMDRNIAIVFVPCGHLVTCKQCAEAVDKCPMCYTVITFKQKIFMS

Dihydroorotate dehydrogenase (quinone), mitochondrial (Plasmodium falciparum (isolate 3D7)), sequence (Q08210 whole entry, looked up): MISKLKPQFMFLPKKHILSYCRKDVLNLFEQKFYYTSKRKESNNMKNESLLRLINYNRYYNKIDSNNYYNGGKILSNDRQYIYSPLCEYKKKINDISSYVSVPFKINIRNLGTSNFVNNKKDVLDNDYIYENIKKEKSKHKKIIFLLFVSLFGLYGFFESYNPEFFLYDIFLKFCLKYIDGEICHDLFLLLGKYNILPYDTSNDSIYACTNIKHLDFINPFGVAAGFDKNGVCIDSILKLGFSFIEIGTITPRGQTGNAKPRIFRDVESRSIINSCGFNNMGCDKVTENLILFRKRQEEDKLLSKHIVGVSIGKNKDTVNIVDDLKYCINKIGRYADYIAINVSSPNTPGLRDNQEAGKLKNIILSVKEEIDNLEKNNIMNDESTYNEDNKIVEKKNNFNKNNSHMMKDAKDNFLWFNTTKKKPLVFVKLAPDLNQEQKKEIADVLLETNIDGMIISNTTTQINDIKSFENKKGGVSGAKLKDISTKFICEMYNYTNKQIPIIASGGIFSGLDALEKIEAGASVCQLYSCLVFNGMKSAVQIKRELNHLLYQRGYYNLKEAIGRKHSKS

On to `COCCOC(=O)N1C(=O)[C@@]2(c3cc(C#CCNC(N)=O)ccc31)[C@H](C(N)=O)[C@H]1C(=O)O[C@H](c3ccccc3)[C@H](c3ccccc3)N1[C@@H]2c1ccc(OCCO)cc1`, for which the z-score was -0.195 in assay [1]; 0.713 (inactive) in assay [2]; -0.508 (inactive) in assay [3]; 0.995 (inactive) in assay [5]; 1.62 (inactive) in assay [6]; 0.152 (inactive) in assay [7]. For the same compound, the figures for the z-score in assay [8] and in [9] were -0.0952 (inactive) and -1.09, respectively. Further, the composite z-score in assay [4] is 0.506 (inactive); in [10] it was -0.188.

On to `COC(=O)[C@@]1(Cc2ccc(F)cc2)[C@@H]2[C@@H](CC(=O)[C@H]2CC(=O)C(=O)N2CCCC2)CN1C(=O)c1ccccc1`, for which the z-score in assay [1] is -0.572; in [2] it was 0.508 (inactive); in assay [3], -1.78 (inactive); in assay [5], 1.03 (inactive); in assay [6], 0.23 (inactive); in assay [7], -1.25 (inactive). Also, the z-score in assay [8] is -0.212 (inactive); in assay [9], -3.35. The composite z-score was -0.238 (inactive) in assay [4] and -0.0553 in assay [10].

Take `C=C[C@H](C)[C@H](OC(=O)Nc1ccc(SC)cc1)c1ccc(O)c2ccccc12`: the z-score in [1] is -1.13; in assay [2], -18.5 (active); in assay [3], -3.69 (inactive); in assay [5] it was 0.802 (inactive); in assay [6], -3.62 (inactive); in assay [7] it was -1.46 (inactive). The z-score in [8] is -1.6 (inactive); in [9], -2.55. Further, the results for the composite z-score in [4] and in assay [10] were -2.47 (inactive) and 0.0528, respectively.

Regarding `NC(=O)NCC#Cc1ccc2c(c1)[C@]1(C(=O)N2)[C@H](c2ccc(O)cc2)N2[C@H](c3ccccc3)[C@H](c3ccccc3)OC(=O)[C@H]2[C@@H]1C(N)=O`, the z-score in assay [1] was -0.49; in assay [2] it was -0.297 (inactive); in assay [3] it was -0.226 (inactive); in [5] it was 0.185 (inactive); in assay [6], 0.603 (inactive); in assay [7] it was 0.968 (inactive). The z-score in [8] was 0.936 (inactive); in [9], -0.11. The composite z-score in assay [4] is -0.552 (inactive); in assay [10], 0.074.

As for `NC(=O)NCC#Cc1ccc2c(c1)[C@]1(C(=O)N2)[C@H](c2ccc(OCCO)cc2)N2[C@H](c3ccccc3)[C@H](c3ccccc3)OC(=O)[C@H]2[C@@H]1C(=O)N1CCCCCCC1`, the z-score in assay [1] is 0.314; in assay [2], 1.64 (inactive); in [3], -0.476 (inactive); in [5], 2.03 (inactive); in [6] it was 2.58 (inactive); in [7], -0.172 (inactive). Also, the z-score is -1.96 (inactive) in [8] and -0.507 in assay [9]. The composite z-score in assay [4] is 0.769 (inactive); in assay [10] it was 0.531.

For `C=C(/C(=C/C[C@@H](OC(=O)c1ccncc1)c1cccc(OCCO)c1)c1cc(C(=O)OC)ccc1OC)C(C)C`, the z-score was 0.677 in [1]; -0.243 (inactive) in assay [2]; -0.261 (inactive) in assay [3]; 1.16 (inactive) in assay [5]; 0.0342 (inactive) in [6]; 2.07 (inactive) in assay [7]. Further, the z-score was 1.42 (inactive) in assay [8] and 0.301 in assay [9]. For the same compound, the composite z-score is -2.04 (inactive) in [4] and -0.107 in assay [10].

Regarding `C=CCN1C(=O)[C@@]2(O[C@@H](CCO)[C@H]([Si](C)(C)c3ccc(OC)cc3)[C@H]2C)c2cc(NC(=O)[C@H](C)O)ccc21`, the z-score in assay [1] is -1.15; in assay [2] it was -2.34 (inactive); in assay [3] it was -2.15 (inactive); in assay [5], 1.73 (inactive); in [6] it was 2.32 (inactive); in assay [7], 0.895 (inactive). For the same compound, the z-score in [8] was 0.403 (inactive); in [9], -2.3. Moreover, the composite z-score in assay [4] was -0.108 (inactive); in assay [10] it was 0.555.

`COc1cc2c(cc1OC)CN(C(=O)[C@@H]1[C@H]3C(=O)O[C@H](c4ccccc4)[C@H](c4ccccc4)N3[C@H](c3ccc(OCCO)cc3)[C@@]13C(=O)Nc1ccc(C#CCCO)cc13)CC2`: the z-score in assay [1] was -0.0794; in [2], 0.66 (inactive); in [3], 0.113 (inactive); in assay [5], 2.75 (inactive); in assay [6] it was 1.45 (inactive); in assay [7], 0.592 (inactive). The z-score in assay [8] was -0.13 (inactive); in assay [9] it was 0.768. The composite z-score in assay [4] was 1.66 (inactive); in assay [10], -0.113.

As for `CC(C)(C)OC(=O)CC[C@]1(C(=O)N2CCCCC2)N=C(c2ccc(OCCCO)cc2)O[C@H]1c1ccccc1CN=[N+]=[N-]`, the z-score in [1] was -0.725; in assay [2], -0.451 (inactive); in assay [3], 0.0183 (inactive); in assay [5], 0.618 (inactive); in assay [6] it was -0.391 (inactive); in [7], 2.41 (inactive). Besides, the z-score was 2.39 (inactive) in [8] and -0.357 in [9]. Moreover, the results for the composite z-score in assay [4] and in assay [10] were -0.625 (inactive) and 0.0346, respectively.

In the case of `COC(=O)C(CC#Cc1ccc2c(c1)[C@]1(C(=O)N2)[C@H](C(=O)N2CCc3cc(OC)c(OC)cc3C2)[C@H]2C(=O)O[C@H](c3ccccc3)[C@H](c3ccccc3)N2[C@@H]1c1ccc(OCCO)cc1)C(=O)OC`, the z-score in assay [1] is -0.0956; in [2], 2.36 (inactive); in assay [3] it was -0.229 (inactive); in [5] it was 3.55 (inactive); in assay [6], 4.29 (inactive); in assay [7] it was -0.538 (inactive). In addition, the z-score in [8] is 0.704 (inactive); in [9], -0.0688. For the same compound, the results for the composite z-score in [4] and in [10] were -6.24 (inactive) and 0.23, respectively.

Regarding `CC(C)CN1C(=O)[C@@]2(Cc3ccccc31)c1ccccc1C(=O)N(Cc1ccccc1)[C@H]2c1ccc(CO)cc1`, the z-score in [1] was -0.436; in [2] it was 0.145 (inactive); in assay [3], -0.765 (inactive); in assay [5], 0.745 (inactive); in [6], -0.286 (inactive); in assay [7], 0.109 (inactive). Moreover, the values for the z-score in assay [8] and in [9] were -0.663 (inactive) and -0.904, respectively. For the same compound, the composite z-score in assay [4] is -2.4 (inactive); in assay [10], -0.25.

As for `C=CCOc1ccc([C@@H]2CC=C(C(=O)OCC)[C@H](c3cccc(Br)c3)N2S(=O)(=O)c2ccc(C)cc2)cc1`, the z-score is -0.696 in assay [1]; 0.465 (inactive) in assay [2]; 0.262 (inactive) in [3]; 0.285 (inactive) in [5]; -0.897 (inactive) in [6]; -0.273 (inactive) in [7]. In addition, the figures for the z-score in assay [8] and in assay [9] were 1.05 (inactive) and -0.155, respectively. The figures for the composite z-score in assay [4] and in assay [10] were -1.92 (inactive) and -0.258, respectively.

`COc1cc2c(cc1OC)CN(C(=O)[C@@H]1[C@H]3C(=O)O[C@H](c4ccccc4)[C@H](c4ccccc4)N3[C@H](c3ccc(O)cc3)[C@@]13C(=O)Nc1ccc(C#CCNC(N)=O)cc13)CC2`: the z-score was 1.1 in assay [1]; 0.526 (inactive) in [2]; 0.602 (inactive) in assay [3]; 0.723 (inactive) in [5]; 2.03 (inactive) in assay [6]; 0.595 (inactive) in [7]. The z-score in [8] was 0.322 (inactive); in [9], 0.431. For the same compound, the composite z-score was -0.0904 (inactive) in [4] and -0.0663 in assay [10].
